High-throughput results as filed in PubChem BioAssay.
p53null 32C tox: qHTS Screen for Compounds that Selectively Target Cancer Cells with p53 Mutations: Cytotoxicity of p53 Null Cells at the Permissive Temperature; AID 903, 2007; H1299-neo p53 null cells, ATP luminescence, 24 h, 32C; hit rate 0.62% among 55,000; Potency, µM (doses to about 46.1 µM), inactives show at the top dose activity change, negative = cytotoxicity, usual class: cytotoxic;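 note: 0% = DMSO only and -100% = full killing by 100 µM tamoxifen; nearly all actives have a fitted effect of over 55% in size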
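H1299-neo, 600 cells/well; overnight 37C; cpd up to 46 uM, 24 h at 32C; ATPlite luminescence after 20 min RT; normalized to DMSO (0%) and tamoxifen 100 uM (100% kill); Hill-fit AC50.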
p53null 39C kill: qHTS Screen for Compounds that Selectively Target Cancer Cells with p53 Mutations: Cytotoxicity of p53 Null Cells at the Nonpermissive Temperature; Potency, µM (highest dose often 46.1 µM), without a hit: at the highest dose activity, negative = cell killing, actives largely listed as cytotoxic; hit rate 0.97% among 55,000; H1299 p53-null (neo) cells, 39C, ATPlite viability, 24 h; AID 904, 2007;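 note: 0% = DMSO only and -100% = full killing by 100 µM tamoxifen; nearly all actives have a fitted effect of over 50% in size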
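Luminescent ATP signal reported cell survival after H1299 lines (neo, p53 null; or p53 A138V) received up to 46 uM compound and 24 hr incubation at 39C.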
mTORC1 inh: Acumen qHTS Assay for Inhibitors of the mTORC1 Signaling Pathway in MEF (Tsc2-/-, p53-/-) Cells: Sytravon | Tsc2-/- p53-/- MEF, phospho-rpS6 immunofluorescence/PI, 24 h | Potency, µM (series often up to 38.3 µM), without a hit: top-dose activity change, negative = inhibition, usual class: inhibitors | hit rate 0.78% among 44,000 | AID 493208, 2011;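 note: plate controls were DMSO for no effect and rapamycin for full effect; nearly all actives have a fitted effect of over 50% in size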
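Read-out: phospho-S6 Alexa-488 intensity over PI intensity per well, scored as % active cells using thresholds from rapamycin (7.5 nM) and DMSO controls. Tsc2-/-, p53-/- MEFs exposed to compound for 24 h; PI cell count recorded as viability.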
SKOV3 invasion: Primary qHTS assay for Inhibitors of ovarian cancer metastasis using an organotypic tumor microenvironment (TME) model; SKOV3ip1-GFP adhesion/invasion on 3D omental model, fluorescence; Potency, µM (doses to about 45.8 µM), for inactives: at the highest dose activity change, negative = inhibition, usual class: inhibitors; hit rate 0.1% among 46,000; AID 1963576, 2024;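 note: plate controls were DMSO wells for no effect and tomatine positive control wells for full effect; nearly all actives have a fitted effect of over 65% in size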
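A 3D layer of primary human omental fibroblasts, mesothelial cells, fibronectin and collagen I, grown 48 hr, received SKOV3ip1-GFP cells in serum-free medium plus compounds at 0.36-46 umol/L. After 2 hr RT and 16 hr 37 C, fixed adherent GFP cells were counted; normalized to DMSO and tomatine.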
S16 viability: Cell viability qHTS assay in S16 Pmp22-F2sN cells | Potency, µM (doses to about 57.5 µM), without a hit: at the top dose activity change, negative = cytotoxicity, most hits filed as cytotoxic | AID 1508642, 2021 | hit rate 0.48% among 43,000 | S16 Pmp22-F2sN Schwann cells viability, CellTiter-Glo, 24 h; note: nearly all actives have a fitted effect of over 65% in size
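Luminescence from CellTiter-Glo, read by CCD camera after a 15 min room-temperature incubation, served as the viability signal. Reporter Schwann cells (S16 Pmp22-F2sN) had been treated with pin-transferred compounds for 24 h at 37C.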
PMP22 txn: Cell-based coincidence reporter assay to measure PMP22 gene transcription in S16 Pmp22-F2sN cells - Primary screen | Potency, µM (doses to about 57.5 µM), for the others: at the top dose activity change, negative = inhibition, hits mostly inhibitors | S16 Pmp22-F2sN Schwann cells (luciferase reporters placed in the Pmp22 gene), FLuc/NLuc coincidence luminescence, 24 h | hit rate 2% among 43,000 | AID 1508649, 2021; active = clear falling dose curves in both reporters; inconclusive = both reporters move, but less clearly or upward; inactive = either reporter flat; the % is the NLuc reporter signal
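S16 Schwann cells carrying FLuc/NLuc coincidence reporter in the Pmp22 3' UTR treated with compound 24 h at 37C; FLuc then NLuc luminescence read sequentially by dual-luciferase reagents.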
The depositor's hits bear a star; i = inactive; ? = inconclusive; . = no result shown; [ ] = dose if it differs, or a comment. This is a sample that favours compounds with a hit; in the whole collection about 3.1% have one here. Unless noted, calls come from the whole dose curve; as a rule, active = well fitted curve in the direction sought with a large enough effect; inconclusive = small, poorly fitted or top-dose-only effect, or another doubt; inactive = no such curve, though single readings can be large; an effect the other way counts as inactive or inconclusive. Unless noted, % is set by controls: 0 for no effect and ±100 for the full control effect; potency is the fitted concentration of half-maximal effect.

SMILES	p53null 32C tox	p53null 39C kill	mTORC1 inh	SKOV3 invasion	S16 viability	PMP22 txn
COC(=O)N[C@H](C(=O)N1CCC[C@@H]1c1ncc(-c2ccc(-c3ccc(-c4cnc([C@@H]5CCCN5C(=O)[C@@H](NC(=O)OC)C(C)C)[nH]4)cc3)cc2)[nH]1)C(C)C	.	.	.	-7.9%	.	.
O=C(CSc1nnc(-c2ccccc2Cl)o1)Nc1ccc2c(c1)OCCO2	-6.6%	-8.1%	.	.	.	.
CCOc1ccc(NC(=O)c2ccc(N)cc2)cc1	11.2µM*	?	.	.	.	.
COc1ccccc1NC(CC(=O)c1ccccc1)C(=O)OCC(=O)c1ccc(C)c(C)c1 (centres undefined)	17.8µM*	.	.	.	.	.
Cc1ccc2c(CN3CCN(c4ccc(Cl)cc4)CC3)cc(=O)oc2c1	-1.9%	-11.1%	0.9%	-0.1%	-6.1%	?
CC(C)Oc1ccc(C(=O)Nc2nnc(SCC(=O)N3CCOCC3)s2)cc1	0.562µM*	0.631µM*	.	.	.	.
COc1ccc2c(Oc3ccc(NC(=O)c4c(C)n(CC(C)(C)O)n(-c5ccccc5)c4=O)nc3)ccnc2c1	.	.	.	-10.6%	.	.
CC(C=CC(=O)NO)=C[C@@H](C)C(=O)c1ccc(N(C)C)cc1	.	.	.	-0.2%	.	.
NC[C@H]1O[C@H](O[C@@H]2[C@@H](O)[C@@H](O[C@H]3O[C@H](CO)[C@@H](O)[C@H](N)[C@@H]3O)[C@H](N)C[C@@H]2N)[C@H](O)[C@@H](O)[C@H]1O	.	.	.	1.3%	.	.
COC(=O)c1ccc(-c2nc3cc(N)ccc3o2)cc1	?	-14.5%	.	.	.	.
Cc1ccc(-c2cc(C(=O)NCCc3ccccc3)c3ccccc3n2)cc1C	-17.9%	10.2%	11.1%	9.8%	-29.6%	-75.5%
Cc1ccc(CS(=O)(=O)c2ncc(Cl)c(C(=O)Nc3nnc(C(C)C)s3)n2)cc1	1.5%	?	14.7µM*	?	?	8.91µM*
COc1ccc2cc(-c3nc(-c4ccc(S(C)=O)cc4)[nH]c3-c3ccncc3)ccc2c1 (centres undefined)	.	.	.	0.9%	.	.
Cc1cncn1CCc1nc2c3ccccc3nc(SCC(=O)Nc3cccc(Cl)c3)n2n1	?	?	?	?	28.2µM*	?
O=C(NNC(=O)c1ccc(CNS(=O)(=O)c2ccc(F)c(Cl)c2)cc1)c1ccccc1	.	.	.	-1.3%	.	.
CC(C)CN(C[C@H](O)[C@H](Cc1ccccc1)NC(=O)O[C@H]1CCOC1)S(=O)(=O)c1ccc(N)cc1	.	.	.	-5.9%	.	.
COc1ccc(NC(=O)c2ccc3c(SCC(=O)O)c4c(nc3c2)CCCC4)cc1OC	-16.0%	-9.9%	0.5%	-14.8%	?	-67.1%
CC(=O)Nc1cccc(-c2csc(Nc3ccc(C)cn3)n2)c1	11.2µM*	.	.	.	.	.
Clc1cccc(-n2ncc3c(N4CCCCC4)ncnc32)c1	3.16µM*	12.6µM*	-2.3%	i	5.7%	-4.6%
CCCN(C(=O)c1cc2c(s1)-c1c(C)cccc1OC2)c1ccc(OCC)cc1	?	2.6%	-0.4%	0.2%	6.7%	-10.4%
Cc1ccc(-c2nc3ccccc3[nH]2)cc1NC(=O)COc1ccc(Cl)cc1Cl	21.8%	-17.5%	-1.4%	-9.9%	?	0.2%
Cc1nc(N)ncc1-c1nc(N2CCOCC2)c2sc(C(C)(C)O)cc2n1	.	.	.	-28.0%	.	.
O=S1(=O)N=C(Nc2nc3c(s2)CCCC3)c2ccccc21	11.2µM*	5.62µM*	.	.	.	.
CO[C@H]1C=CO[C@@]2(C)Oc3c(C)c(O)c4c(O)c(c(C=NN5CCN(C)CC5)c(O)c4c3C2=O)NC(=O)C(C)=CC=C[C@H](C)[C@H](O)[C@@H](C)[C@@H](O)[C@@H](C)[C@H](OC(C)=O)[C@H]1C	.	.	.	-5.8%[15.1 µM]	.	.
O=C(/C=C/Nc1ccccc1F)c1cccs1	11.2µM*	.	.	.	.	.
SMILES	p53null 32C tox	p53null 39C kill	mTORC1 inh	SKOV3 invasion	S16 viability	PMP22 txn
COc1ccc(/C=C/C(=O)Nc2ccc3nc(N4CCC(C)CC4)cc(C)c3c2)cc1	2.5%	2.7%	-9.9%	5.7%	?	-0.9%
Cc1ccc(NC(=O)c2ccc(CNS(=O)(=O)c3ccc4c(c3)C(C)(C)C(=O)N4C)cc2)cc1F	-4.0%	-12.8%	-22.0%	-1.4%	-0.5%	-20.1%
Cc1nn(-c2ccccc2Cl)c(Cl)c1/C=N/Nc1cccc(C(=O)O)c1	10µM*	14.1µM*	.	.	.	.
Cc1ccc(/C=C/C(=O)Nc2ccc(S(N)(=O)=O)cc2)o1	-7.2%	-5.1%	-6.4%	10.0%	4.7%	7.5%
CCOc1cc2c(c(F)c1OCC)C(=N)N(CC(=O)c1cc(N3CCOCC3)c(OC)c(C(C)(C)C)c1)C2	.	.	.	-27.2%	.	.
CS(=O)(=O)c1ncc(Cl)c(C(=O)N(Cc2ccc(Cl)cc2)Cc2ccco2)n1	?	?	1.85µM*	?	4.47µM*	?
CSc1ccc(/C=C/c2nc3ccccc3n2S(=O)(=O)c2ccc(F)c(C)c2)cc1	7.94µM*	10µM*	-8.7%	-0.5%	?	?
COc1ccc(Cl)cc1NC(=O)CSc1c2c(nc3ccccc13)CCC2	12.3%	61.2%	-10.5%	-6.2%	3.1%	?
Cc1ccc(-n2ncc3c(N(C)Cc4ccccc4)ncnc32)cc1	12.6µM*	20.1%	11.8%	-4.3%	4.3%	-2.6%
CCCS(=O)(=O)Nc1ccc(F)c(C(=O)c2c[nH]c3ncc(-c4ccc(Cl)cc4)cc23)c1F	.	.	.	-9.4%	.	.
COC(=O)c1ccc(C2C=C(c3ccc(Cl)cc3)Nc3nc4ccccc4n32)cc1 (centres undefined)	10µM*	10µM*	?	-18.1%	-24.2%	?
Oc1ccc(NCc2ccccc2OCc2ccccc2)cc1	-16.9%	?	?	5.3%	20µM*	7.27µM*
CCN(CC)C(=O)C1CCN(S(=O)(=O)c2ccc3c(c2)CCCN3C(C)=O)CC1	-0.6%	10µM*	-1.5%	-10.6%	?	0.3%
